In PubChem BioAssay (NCATS):
Results filed as inconclusive are left out. Activity calls are given as the source filed them. The call rests on the fitted dose curve.

Tests used:
Settings in all cases: outcome: dose series up to 57.1 µM unless noted
[1] = Primary qHTS for inhibitors of SARS-S pseudo-typed particle cell entry (AID 1479145); further: series mostly up to about 57 µM; on the % scale 0 is the no-effect control and ±100 the full control effect; nearly all actives have a fitted effect of over 45% in size
[2] = Primary qHTS for Huh7 cytotoxicity: counterscreen for inhibitors of MERS-S pseudotyped particle cell entry (AID 1479147); further: on the % scale 0 is the no-effect control and ±100 the full control effect
[3] = Primary qHTS for inhibitors of MERS-S pseudo-typed particle cell entry (AID 1479149); further: nearly all actives have a fitted effect of over 60% in size
[4] = Primary qHTS for Vero E6 cytotoxicity: counterscreen for inhibitors of SARS-S pseudo-typed particle cell entry (AID 1479150); on activity change, negative = cytotoxicity: on the % scale 0 is the no-effect control and ±100 the full control effect
[5] = Cytotoxicity counterscreen for inhibitors of SARS-CoV-2 cell entry (AID 1645845); further: nearly all actives have a fitted effect of over 50% in size
Procedure, shortened: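 After a 15 min room-temperature ATPLite 1step step, luminescence reflected ATP remaining in HEK293-ACE2 cells exposed to compound for 1 h plus 48 h at 37 C, with percent activity set by cell and no-cell controls.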

N#Cc1cc(-c2n[nH]c(-c3ccncc3)n2)ccn1
inactive: Potency [1] | Potency [2] | Potency [3] | Potency [4]

Nc1nc2c(c(=O)[nH]1)N(C=O)C(CNc1ccc(C(=O)N[C@@H](CCC(=O)O)C(=O)O)cc1)CN2 (some centres undefined)
inactive: activity change, negative = inhibition [1] -33% [at 0.573 µM] | activity change, negative = cytotoxicity [2] 2.64% [at 0.573 µM] | outcome [3] inactive [at 0.573 µM] | activity change, negative = cytotoxicity [4] 2.47% [at 0.573 µM] | outcome [5] inactive [at 0.702 µM]
